Screens as filed in PubChem BioAssay.
Hits are enriched below; roughly 0.9% of the tested compounds scored in any of these assays.
TAR Tat displ = HIV-1 TAR-Tat binding disruption; z-score (test concentration not listed); 100,000 compounds, 0.6% hits; HIV-1 TAR RNA, Tat peptide displacement FRET; hits give high values; active = z-score of 3 or more in at least 2 runs
CDC25B CDK2 inh = human CDC25B-CDK2/CyclinA binding inhibition; z-score (no concentration beside the values); P30305+P24941; HTRF CDC25B-CDK2/CyclinA binding, anti-His/anti-Flag; hits give high values; 94,000 compounds, 0.72% hits; AID 1259370; in the data active = z-score above about 3.2
An asterisk follows results filed as active; x = not tested or not shown.

SMILES	TAR Tat displ	CDC25B CDK2 inh
Cc1c(C(=O)O)c(O)cc2c1C(=O)c1c(O)c([C@H]3O[C@H](CO)[C@@H](O)[C@H](O)[C@H]3O)c(O)c(O)c1C2=O	8.54*	x
Cc1c(C(=O)O)sc2ncnc(Nc3ccccc3F)c12	21.4*	x
c1csc(-c2nc(-c3cccs3)c(-c3cccs3)[nH]2)c1	-0.71	19.4*
CC1(C)COC(c2cccn2Cc2ccc(F)cc2)=N1	0.45	-2.35
N#Cc1nc(-c2ccc(Cl)cc2)oc1N1CCOCC1	2.42	-0.3
COC(=O)c1sc(N2C(=O)c3oc4ccccc4c(=O)c3C2c2ccc(C)cc2)nc1C (stereo not given)	-0.48	-0.68
COc1cc(C2CC(=O)N3CN(Cc4ccco4)CSC3=C2C#N)ccc1OCc1ccccc1 (stereo not given)	-1.24	-0.88
CCC1CCCCN1CCCNC(=O)C1CCCN(S(=O)(=O)N2CC(C)CC(C)C2)C1 (stereo not given)	1.33	x
Cc1nc2ncnn2c(Nc2ccc(F)c(Cl)c2)c1C	1.25	x
C[Si](C)(C)OC(=O)/C=C\C(=O)O[Si](C)(C)C	x	6.07*
Cn1c(=O)c2c(-c3ccc(F)cc3)c(NCCc3ccccc3)oc2n(C)c1=O	0.72	x
COc1ccc(C(=O)CSc2nnc(-c3ccco3)c(-c3ccco3)n2)cc1	20.2*	-1.2
COc1ccc(C2CC(=O)N3CN(C(C)c4ccccc4)CSC3=C2C#N)cc1OC (stereo not given)	1.07	5.51*
Cc1nn(-c2ccccc2)c(-n2cccc2)c1CNC(=O)NCC1CCCO1 (stereo not given)	-1.29	x
Cc1ccc(CNC(=O)NCc2c(-n3cccc3)sc3c2CCCC3)cc1	13*	-1.19
O=C1CSC(c2cccc(NS(=O)(=O)c3ccc(Cl)cc3)c2)N1 (stereo not given)	-0.4	x
O=C(c1ccc([N+](=O)[O-])cc1)N1CCN(c2ncc(Br)cn2)CC1	x	-1.86
COc1ccccc1NS(=O)(=O)c1ccc(-c2cc(C(F)(F)F)on2)s1	1.68	x
N#CC1=C2SCN(C3CCCCC3)CN2C(=O)CC1c1cccc2ccccc12 (stereo not given)	0.13	4.16*
O=C(c1ccc(Br)cc1)C(O)c1c[nH]c2ccccc12 (stereo not given)	1.2	0.22
COC(=O)/C(C)=C/CC12OC(C)(C)C3CC(C=C4C(=O)c5cc6c(c(CCC(C)(C)Cl)c5OC431)OC1(C)CCC(=C(C)C)C6C1)C2=O (stereo not given)	1.5	x
Cc1ccc(S(=O)(=O)Nc2cc(S(=O)(=O)c3ccc(C)cc3)c(O)c3cccnc23)cc1	1.5	0.77
Cc1nc(-c2ccc(C(=O)Nc3nccs3)cc2)no1	0.07	x
COc1ccc(-c2coc3cc(OCc4ccc(Br)cc4)cc(O)c3c2=O)cc1OC	-0.9	-0.86
CC1O[C@@H](Oc2c(-c3ccc(O)c(O)c3)oc3cc(O)cc(O)c3c2=O)[C@H](O)[C@H](O)[C@H]1O (stereo not given in full)	2.79	x
SMILES	TAR Tat displ	CDC25B CDK2 inh
Cc1ncc(-c2ccc(S(=O)(=O)Nc3ccc(Br)c(C)c3)cc2)o1	0.94	x
CCOC(=O)c1cc(S(=O)(=O)N(C)CC(=O)NC(C)CC)cn1C (stereo not given)	0.21	x
O=C(/C=C/c1ccccc1)Nc1ccc2c(c1)C(=O)c1ccccc1C2=O	x	-4.12
COc1ccc2cc(C(=O)Nc3ccc(F)cc3)sc(=O)c2c1OC	3.9	0.7
Cc1ccc(NC(=O)c2nccnc2C(=O)O)cc1	x	-0.79
Cc1ccccc1N1C(N)=NC(N)=NC1(C)C	x	-0.13
COc1ccc(S(=O)(=O)NC(c2ccccc2)c2nnc(-c3ccccc3)o2)cc1 (stereo not given)	1.76	x
COc1ccc2c(c1)OCC(Cc1ccc(OC)c(OC(C)=O)c1)C2=O (stereo not given)	1.09	x
O=C(c1cccc(Cl)c1)N1CCN(Cc2cc(=O)n3[nH]c(-c4ccccc4)nc3n2)CC1	1.34	x
O=C(Nc1ccc2oc(-c3ccc(F)cc3)nc2c1)c1ccc([N+](=O)[O-])o1	2.36	0.59
Cc1ccc(Cl)c2c1NC(=O)C2(O)CC(=O)c1ccc(F)cc1 (stereo not given)	0.59	-1.58
O=C1c2ccccc2C(=O)c2c(NCCc3ccc(O)cc3)ccc(NCCc3ccc(O)cc3)c21	x	2.71
Cc1ccc(NC(=O)Nc2cccnc2)cc1Cl	x	0.99
CC(=O)c1ccccc1OS(=O)(=O)c1ccc(C)cc1	x	-3.24
CCOC(=O)c1c(C)n(-c2ccccc2OC)c2c1cc(O)c1ccccc12	-1.22	0.41
COc1ccc(C(=O)Cn2c3ccccc3n3nc(-c4ccco4)nc23)cc1OC	0.31	-1.21
Clc1ccccc1/C=C/c1nn2c(-c3ccco3)nnc2s1	18.8*	3.21
CC(=O)Nc1nnc(SCc2cc(=O)c3cccc(Cl)c3[nH]2)s1	1.43	x
O=C1CC(c2ccco2)Cc2[nH]c(=O)c(-c3nc(-c4ccc(Oc5ccccc5)cc4)cs3)cc21 (stereo not given)	0.71	15.9
COc1ccc(Nc2ncnc3sc(C(=O)O)c(C)c23)cc1OC	35.2*	x
Nc1ccc(O)c(C(=O)O)c1	21.4*	x
O=C(NCCCN1CCN(c2ccccc2)CC1)Nc1ccc(F)cc1F	2.15	-1.46
CCNC(=O)c1c(NC(=O)c2cc(=O)c3c(C)cc(C)cc3o2)sc2c1CCCC2	-0.2	-0.77
CC(C)c1nnc(N2C(=O)c3oc4ccccc4c(=O)c3C2c2cccc(Cl)c2)s1 (stereo not given)	2.03	0.65
Cc1sc2ncnc(NCc3ccc4c(c3)OCO4)c2c1C	0.1	-1.96
SMILES	TAR Tat displ	CDC25B CDK2 inh
Cc1nn(C(C)C(=O)NCCc2c[nH]c3ccccc23)c(=O)c2c1sc1ccccc12 (stereo not given)	2.52	-1.7
N#CC1=C2SCN(c3ccccc3)CN2C(=O)CC1c1cccc(Br)c1 (stereo not given)	-3.33	6.86*
COc1ccc2c(C(=O)O)cc(=O)[nH]c2c1	-0.28	-1.18
C/C(=C\c1ccccc1)c1nnc2[nH]c(=O)n(C)c(=O)c2n1	18.7*	-0.65
Cc1cccc2c3c(ccc12)C1=C(C(=O)C3=O)[C@@H](C)CO1	16.8*	x
Nc1ccc(C(=O)O)cc1	1.62	x
N#CC1=C2SCN(Cc3ccccc3)CN2C(=O)CC1c1ccc2c(c1)OCO2 (stereo not given)	0.95	4.01*
Cc1nc(-c2cccs2)c(CC(=O)Nc2ccc(N3CCCC3)cc2)s1	-0.42	11.6*
O=C(/C=C/c1ccco1)Nc1ccc(C(=O)O)cc1NC(=O)/C=C/c1ccco1	x	16.8*
Brc1ccc(OCc2nn3c(-c4ccccc4)nnc3s2)cc1	-1.19	0.71
COc1ccc(Cl)cc1Nc1ncnc2sc(C(=O)O)c(C)c12	3.89*	x
CCCCn1c(CN2CCCCC2CC)nc2c1c(=O)n(C)c(=O)n2C (stereo not given)	-0.2	-0.25
CC1(C)N=C(N)N=C(N)N1c1c(Cl)cccc1Cl	x	7.93*
O=c1cc(-c2ccc(O)c(O)c2)oc2cc(O)cc(O)c12	33.1*	x
CC1=C(c2ccc(C(C)C)cc2)S(=O)(=O)N=C1N1CCC(C(=O)NC2CCCCC2)CC1	0.13	x
NC(=O)CN1C(=O)C(O)(CC(=O)c2ccc(F)cc2)c2ccccc21 (stereo not given)	-0.04	16.1*
O=C1c2cccc3c(N4CCOCC4)ccc(c23)C(=O)N1c1cc(Cl)ccc1O	-4.77	9.69*
CC(C)CCN1CSC2=C(C#N)C(c3ccc(F)cc3)CC(=O)N2C1 (stereo not given)	-0.59	5.02*
COc1ccc(C2CC(=O)N3CN(Cc4ccco4)CSC3=C2C#N)c(OC)c1 (stereo not given)	-0.22	5.93*
Cc1ccc(S(=O)(=O)Nc2cc(Sc3nc4ccccc4[nH]3)c(O)c3ccccc23)cc1	x	18*
